PubChem BioAssay (NCATS)
Results filed as inconclusive are left out. Active and inactive are the calls of the source. Calls come from the whole dose curve; as a rule, active = well fitted cell-killing curve with a large enough effect; inconclusive = small, poorly fitted or top-dose-only effect, or effect the other way; inactive = no such curve, though single readings can be large or run the other way.

How the values were obtained:
[1] = Quantitative High-Throughput drug screen in 47 multiple myeloma cell lines against the NCATS MIPE library collection: FR4_PLB cell viability assay (AID 1918924; note: nearly all actives have a fitted effect of over 35% in size); details: FR4_PLB myeloma cells viability, CellTiter-Glo ATP, 48 h; series mostly up to 45.8 µM
How it was run: (§1)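 Myeloma cell lines, 500 cells per well, exposed to MIPE 4.0 library compounds for 48 h at 37C, 5% CO2. Viability from ATP by CellTiter-Glo luminescence; normalised to DMSO (100%) and media-only (0%) wells.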

[2] = Quantitative High-Throughput drug screen in 47 multiple myeloma cell lines against the NCATS MIPE library collection: Delta47_JCRB cell viability assay (AID 1918925; note: nearly all actives have a fitted effect of over 45% in size); details: Delta47 myeloma viability, CellTiter-Glo ATP, 48 h; series mostly up to 45.8 µM
How it was run: as §1

[3] = Quantitative High-Throughput drug screen in 47 multiple myeloma cell lines against the NCATS MIPE library collection: EJM_DSMZ cell viability assay (AID 1918926; note: nearly all actives have a fitted effect of over 30% in size); details: EJM myeloma cell viability, CellTiter-Glo ATP, 48 h; series mostly up to 45.8 µM
How it was run: as §1

[4] = Quantitative High-Throughput drug screen in 47 multiple myeloma cell lines against the NCATS MIPE library collection: ARP1_JJKsccF8 cell viability assay (AID 1918928; note: nearly all actives have a fitted effect of over 40% in size); details: ARP1 myeloma cells viability, CellTiter-Glo ATP, 48 h; series mostly up to 45.8 µM
How it was run: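 Myeloma cells at 500 per well in 1536-well format treated with MIPE 4.0 library by pin transfer for 48 h at 37C, 5% CO2. Viability from ATP luminescence (CellTiter-Glo), normalized to DMSO (100%) and media-only (0%) wells.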

[5] = Quantitative High-Throughput drug screen in 47 multiple myeloma cell lines against the NCATS MIPE library collection: Karpas620_DSMZ cell viability assay (AID 1918959); details: Karpas620 myeloma viability, CellTiter-Glo ATP luminescence, 48 h; series mostly up to 45.8 µM; note: nearly all actives have a fitted effect of over 30% in size
How it was run: as §1

[6] = Quantitative High-Throughput drug screen in 47 multiple myeloma cell lines against the NCATS MIPE library collection: AMO1_DSMZ cell viability assay (AID 1918927; note: nearly all actives have a fitted effect of over 30% in size); details: AMO1 myeloma cells viability, CellTiter-Glo ATP luminescence, 48 h; series mostly up to 45.8 µM
How it was run: as §1

[7] = Quantitative High-Throughput drug screen in 47 multiple myeloma cell lines against the NCATS MIPE library collection: ARD_JJKsccE7 cell viability assay (AID 1918929); details: ARD myeloma cell line viability, CellTiter-Glo, 48 h; series mostly up to 45.8 µM
How it was run: as §1

Measured: Potency
Potency is the fitted concentration of half-maximal effect.

COc1cc(=C2C=c3ccccc3=N2)[nH]c1=Cc1[nH]c(C)cc1C
active: [1] 1180 nM | [2] 1870 nM | [3] 6620 nM | [4] 1050 nM | [5] 7430 nM

CCCCN1CCC(CNC(=O)c2c3n(c4ccccc24)CCCO3)CC1
active: [1] 11800 nM | [2] 6620 nM | [3] 1480 nM | [6] 13200 nM | [4] 20900 nM | [7] 16600 nM

C=C1C(=CC=C2CCCC3(C)[C@@H]([C@H](C)C=CC=CC(O)(CC)CC)CC[C@@H]23)C[C@@H](O)C[C@@H]1O (stereo partly specified)
active: [6] 14800 nM | [4] 20900 nM | [7] 16600 nM | [5] 20900 nM

C1=CCOCc2cc(ccc2OCCN2CCCC2)Nc2nccc(n2)-c2cccc(c2)OCC1
active: [1] 3320 nM | [2] 2350 nM | [6] 3320 nM | [4] 1660 nM | [7] 1870 nM | [5] 2090 nM

Nc1ccn([C@@H]2O[C@H](CO)[C@H](O)C2(F)F)c(=O)n1
active: [2] 41.8 nM | [6] 59 nM | [4] 105 nM | [7] 296 nM | [5] 469 nM
